36 molecules from PubChem BioAssay (NCI) can be followed below.

Structures are written as SMILES. About 83,000 compounds went through this panel and 20% of them were active in at least one assay; those are over-represented in the sample as a whole.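 Interpretation: 100, growth as untreated; towards 0, rising growth inhibition; 0, no net growth; 0 to -100, cell death. Compounds scoring below 10 were considered active.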 A number with no mark means an inactive call. Activity calls are given as the source filed them.

In this experiment the test system is MDA-MB-468 breast. As to the kind of experiment: NCI-60 one-dose screen, 48 h (100 = growth as untreated, 0 = no growth, -100 = all killed). As to conditions: 10 µM unless noted.
Consider `CCc1cccc(Cl)c1`, for which the growth was 113%.

For `C=CC(O)CCC` (stereo unspecified), the growth was 109%. Take `COc1ccc(-c2nc3ccc(-c4nc5ccc(N6CCN(c7ccc(F)cc7)CC6)cc5[nH]4)cc3[nH]2)cc1OC`: the growth is 67.4%. The value for `CSc1nc2c(c(=O)n1C)N=C1c3ccccc3C(=O)C1C(c1ccccc1)N2` (stereo unspecified) was 54.8%; that for `CC(=O)Nc1ccc(OC(=O)c2ccccc2O)cc1` was 117%; that for `N=C(N)c1ccc(-c2ccc(-c3ccc(Cl)cc3Cl)o2)cc1` was -84.4% (active). For `CC(C)Nc1cc(-c2c[nH]c(C(=O)N[C@H](CO)c3cccc(Cl)c3)c2)c(Cl)cn1`, the growth is 43.6%. The value for `O=C(Nc1ccc(F)cc1)c1cc([N+](=O)[O-])ccc1O` was 56.3%; that for `Cc1nnc(/N=C2\NC(=O)/C(=C/c3ccsc3)S2)s1` was 110%; that for `O=C(NOC[C@H](O)CO)c1ccc(F)c(F)c1Nc1ccc(I)cc1F` was 106%. Turning to `O=C(O)c1cccc([N+](=O)[O-])c1`, the growth was 109%. Then `C/C(=C(/c1ccccc1)c1ccc(N2C(=O)c3cccc4c(NCc5ccccc5)ccc(c34)C2=O)cc1)c1ccccc1`, with 116%; and `C[C@@H]1C[C@H]2C(=O)O[C@@H](C)[C@H](NC(=O)[C@H](Cc3cc(F)cc(F)c3)NC(=O)Nc3ccc(C4CC4)cc3F)C(=O)N3CCC[C@H]3C(=O)N3CCCC[C@H]3C(=O)N[C@@H](C)C(=O)N2C1`, with -16.1% (active); and `COc1cc(COC(=O)CCCCC[P+](c2ccccc2)(c2ccccc2)c2ccccc2)c(OC)c2c1OCO2`, with -2.4% (active). Then `CN(C)S(=O)(=O)c1oc(-c2ccccc2)nc1C#N`, with 35%. Then `CCOc1ccc(/C=N/Nc2cc(C)nc3ccc(Br)cc23)cc1`, with 65.2%; and `Nc1n[nH]c2cccc(C#Cc3cccc(NC(=O)c4cccc(C(F)(F)F)c4)c3)c12`, with 79.3%; and `Oc1c(-c2cc(C(F)(F)F)[nH]n2)cc(Cl)c(OCc2ccc(Cl)cc2)c1-c1ccc(Cl)c(C(F)(F)F)c1`, with -21.4% (active). Regarding `CCCCN(CCCC)CCC(O)c1cc2ccc(C(F)(F)F)cc2c2cc(C(F)(F)F)ccc12` (stereo unspecified), the growth was 39.6%. Then `NS(=O)(=O)c1ccc(CCn2c(SCC(=O)N/N=C/c3cccnc3)nc3ccccc3c2=O)cc1`, with 92.9%; and `O=C(CCCCCn1c2ccccc2c2c3c(c4c5ccccc5[nH]c4c21)C(=O)N(O)C3=O)N1CCOCC1`, with 3.68% (active); and `Cc1ccc(NC2=C(Cl)C(=O)c3nc(C)ccc3C2=O)cc1`, with -81.9% (active). The value for `Nc1ccc(C2=NN(C(=O)c3cc(-c4ccc(Cl)cc4)nc4ccccc34)C(c3ccccc3)C2)cc1` (stereo unspecified) was 7.91% (active). For the molecule `COc1cc(-c2nc3ccccc3[nH]2)ccc1OCC(=O)N=Nc1c(O)[nH]c2ccccc12`, the growth was -55.4% (active). The value for `COc1ccc(NC(=O)COc2ccccc2)c(C(N)=O)c1` was 16.6%; that for `Oc1ccc(-c2nc(-c3ccc4oc5ccc(-c6[nH]c(-c7ccc(O)cc7)nc6-c6ccccc6)cc5c4c3)c(-c3ccccc3)[nH]2)cc1` was 6.14% (active). Consider `Nc1c(C(=O)Nc2cccc3c2OCCO3)sc2nc3c(cc12)CN(Cc1ccccc1)CC3`, for which the growth was 38.8%.

`CCOC(=O)c1ccc2[nH]c(-c3ccccc3)cc(=O)c2c1`: the growth is 105%. The value for `Oc1ccc(/C=N/NC(=S)Nc2ccccc2)nc1` was -37.7% (active); that for `C=C(C)[C@@H]1CC[C@]2(C(=O)N[C@@H](Cc3ccccc3)C(=O)OC)CC[C@]3(C)[C@H](CC[C@@H]4[C@@]5(C)CCC(=O)C(C)(C)[C@@H]5CC[C@]43C)[C@@H]12` was 84.2%. The value for `CCOc1ccc(S(=O)(=O)c2ccc(C)cc2)c2c1no[n+]2[O-]` was 103%; that for `Cc1cc(NCCCNc2ccnc3cc(Cl)ccc23)nc(Nc2ccc(C(=O)N3CCCCC3)cc2)n1` was -19% (active); that for `Cc1cc(N2CCCC2)nc(N(CCCNc2ccnc3cc(Cl)ccc23)Cc2ccccn2)n1` was 53.2%. For the molecule `Cc1cc(N2CCOCC2)nc(N(CCCNc2ccnc3cc(Cl)ccc23)Cc2ccc3c(c2)OCO3)n1`, the growth is -63.6% (active). The value for `C#CCOc1ccc2ncnc(Nc3cccc(NC(=O)CCl)c3)c2c1` was 68.5%.

As for `COc1ccc2c(O)cc3c(c2c1)[C@H](CCl)CN3C(=O)c1cc2cc(NC(=O)CCN3CCOCC3)ccc2[se]1`, the growth was -25.3% (active).
